Test results taken from PubChem BioAssay (Tox21).
Several values for one entry are separate records, joined by “and”; a condition that tells them apart may be missing. Equal entries are not always repeated. Records with an inconclusive call do not appear. Where a call stands in place of a potency, no number is given. Activity calls are given as the source filed them. Unless noted, the call rests on the fitted dose curve; in most records, active means well fitted curve in the direction sought with a large enough effect in the repeat runs; inconclusive means weak or mixed curves; inactive means no such curve, though single readings can be large; an effect the other way counts as inactive or inconclusive.

Assays:
[1] = qHTS assay to identify small molecule agonists of the estrogen receptor alpha (ER-alpha) signaling pathway in the presence of an antagonist - cell viability counter screen (AID 1259386);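 further: cells exposed to compounds for 22 h at 37 °C before the viability read; nearly all actives have a fitted effect of over 30% in size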; further: potency means the concentration at half of the fitted maximal effect
Summary of the method: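 Cytotoxicity was measured in parallel with the ERE-luciferase agonist screen, in the same wells. The cells were VM7Luc4E2, which endogenously express ER-alpha, and treatment was with compounds plus 10.0nM ICI-182,780 for 22hr.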

[2] = molecular target: Progesterone receptor (Homo sapiens) (UniProt P06401); assay: qHTS assay to identify small molecule agonists of the progesterone receptor (PR) signaling pathway (AID 1346784; calls by dose curve; further: nearly all actives have a fitted effect of over 30% in size)
Chain of Progesterone receptor (Homo sapiens) (P06401 whole entry, looked up): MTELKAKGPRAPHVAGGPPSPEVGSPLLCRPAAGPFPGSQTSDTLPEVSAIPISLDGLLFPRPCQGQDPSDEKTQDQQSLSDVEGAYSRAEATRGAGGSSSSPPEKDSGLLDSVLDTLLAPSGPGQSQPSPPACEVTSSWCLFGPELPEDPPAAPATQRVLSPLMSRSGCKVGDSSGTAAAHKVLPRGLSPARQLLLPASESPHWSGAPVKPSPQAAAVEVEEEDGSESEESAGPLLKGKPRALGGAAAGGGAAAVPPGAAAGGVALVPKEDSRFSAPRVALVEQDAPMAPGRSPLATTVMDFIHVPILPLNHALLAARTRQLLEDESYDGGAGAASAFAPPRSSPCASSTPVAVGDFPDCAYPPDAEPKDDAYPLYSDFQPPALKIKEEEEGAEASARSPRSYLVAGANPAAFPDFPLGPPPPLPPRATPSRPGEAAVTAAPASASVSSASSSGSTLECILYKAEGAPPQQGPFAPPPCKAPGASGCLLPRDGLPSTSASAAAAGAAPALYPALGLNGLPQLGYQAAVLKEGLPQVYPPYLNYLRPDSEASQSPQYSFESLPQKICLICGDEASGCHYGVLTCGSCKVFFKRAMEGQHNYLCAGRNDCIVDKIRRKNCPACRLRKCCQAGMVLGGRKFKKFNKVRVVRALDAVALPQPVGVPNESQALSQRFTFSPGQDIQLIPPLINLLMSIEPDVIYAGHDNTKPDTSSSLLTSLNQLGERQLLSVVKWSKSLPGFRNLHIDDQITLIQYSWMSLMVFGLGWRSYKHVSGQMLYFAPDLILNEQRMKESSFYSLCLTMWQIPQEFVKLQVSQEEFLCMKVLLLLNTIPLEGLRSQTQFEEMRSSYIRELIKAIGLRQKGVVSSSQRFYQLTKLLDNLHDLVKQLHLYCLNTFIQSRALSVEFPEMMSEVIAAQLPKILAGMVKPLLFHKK
Summary of the method: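 HEK 293T PR-UAS-bla reporter cells, 2% charcoal-stripped FBS; 6 hr settle at 37C/5% CO2, compound (DMSO) 16 hr, LiveBLAzer B/G FRET substrate 2 hr RT, fluorescence intensity read.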

[3] = molecular target: Progesterone receptor (Homo sapiens) (UniProt P06401); assay: qHTS assay to identify small molecule antagonists of the progesterone receptor (PR) signaling pathway (AID 1346795; active means well fitted inhibition curve with a large enough effect in the signal ratio in the repeat runs, not every such curve was filed as active; the % refers to the signal ratio; further: potency means the concentration at half of the fitted maximal effect)
Summary of the method: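 Beta-lactamase reporter, HEK293T PR-UAS-bla line; 2% charcoal-stripped FBS; 6 hr pre-incubation, 37C/5% CO2. Compound + R5020 1 nM final, 16 hr. LiveBLAzer B/G FRET substrate, 2 hr RT; fluorescence intensity read.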

[4] = qHTS assay to identify small molecule antagonists of the progesterone receptor (PR) signaling pathway - cell viability counter screen (AID 1346798); further: series mostly up to about 92 µM; nearly all actives have a fitted effect of over 50% in size
Summary of the method: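 Luminescence readout (CellTiter-Glo, 30 min, RT) of viability in PR-UAS-bla HEK293T cells exposed to compound and R5020 agonist for 16 hr at 37C, 5% CO2; run in the same wells as the beta-lactamase reporter read.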

[5] = qHTS assay to identify small molecule agonists of the progesterone receptor (PR) signaling pathway - cell viability counter screen (AID 1346799; calls by dose curve; further: nearly all actives have a fitted effect of over 45% in size)
Summary of the method: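 HEK293T PR-UAS-bla, 3,000 cells/well, 2% charcoal-stripped FBS; 6 h settle, compound 16 h at 37C/5% CO2; LiveBLAzer 2 h RT, then CellTiter-Glo 30 min RT, luminescence read.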

[6] = qHTS assay to identify small molecule antagonists of the TGF-beta/Smad signaling pathway - cell viability counter screen (AID 1346824); further: nearly all actives have a fitted effect of over 50% in size
Summary of the method: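 SBE-bla HEK 293T cells, incubated overnight, then compound plus 0.25 ng/mL TGF-beta1 (stock added) for 5 hr at 37 C. Viability was read in the same wells by CellTiter-Glo luminescence after 30 min at room temperature.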

[7] = qHTS assay to identify small molecule agonists of the TGF-beta/Smad signaling pathway - cell viability counter screen (AID 1346829); further: top concentration of the series differs between compounds; nearly all actives have a fitted effect of over 45% in size
Summary of the method: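 Same-well cytotoxicity: CellTiter-Glo added after the 2 hr room-temperature beta-lactamase substrate step, luminescence measured 30 min later; cells had 5 hr of compound at 37 C.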

[8] = qHTS assay to identify small molecule agonists of the TGF-beta/Smad signaling pathway (AID 1346859; active means well fitted activation curve with a large enough effect in the signal ratio in the repeat runs, not every such curve was filed as active; the % refers to the signal ratio; further: series mostly up to about 77 µM)
Summary of the method: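 Read-out: fluorescence at 460 and 530 nm (405 nm excitation) after a 2 hr room-temperature incubation with beta-lactamase FRET substrate. SBE-bla HEK 293T cells had been treated with test compounds for 5 hr at 37 C.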

[9] = molecular target: Thyrotropin-releasing hormone receptor (Homo sapiens) (UniProt P34981); assay: qHTS assay to identify small molecule antagonists of the thyrotropin-releasing hormone receptor (TRHR) signaling pathway (AID 1346877; active means well fitted inhibition curve with a large enough effect in the repeat runs, not every such curve was filed as active; further: series mostly up to about 51 µM)
Chain of Thyrotropin-releasing hormone receptor (Homo sapiens) (P34981 whole entry, looked up): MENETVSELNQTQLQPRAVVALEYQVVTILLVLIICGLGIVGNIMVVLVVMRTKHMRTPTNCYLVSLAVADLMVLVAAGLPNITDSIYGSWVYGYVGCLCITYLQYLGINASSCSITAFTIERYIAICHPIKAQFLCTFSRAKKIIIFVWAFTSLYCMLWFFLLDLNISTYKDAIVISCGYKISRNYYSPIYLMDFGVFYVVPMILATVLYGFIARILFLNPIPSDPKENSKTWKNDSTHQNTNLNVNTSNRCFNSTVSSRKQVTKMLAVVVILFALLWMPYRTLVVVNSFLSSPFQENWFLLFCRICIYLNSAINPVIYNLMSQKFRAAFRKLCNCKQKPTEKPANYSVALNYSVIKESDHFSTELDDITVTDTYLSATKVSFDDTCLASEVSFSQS
Summary of the method: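 Antagonism is measured as suppression of the calcium response to 1 nM TRH in TRHR-HEK293 cells that have been dye-loaded for 2 h at 37 °C after overnight plating. Each compound is tested at 15 concentrations in triplicate.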

[10] = molecular target: Thyrotropin-releasing hormone receptor (Homo sapiens) (UniProt P34981); assay: qHTS assay to identify small molecule agonists of the thyrotropin-releasing hormone receptor (TRHR) signaling pathway (AID 1346891; calls by dose curve;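 further: HEK293 cells expressing TRHR with calcium dye readout; series mostly up to about 58 µM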)
Summary of the method: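 HEK293/TRHR cells, 1500 per well, 18 h 37 °C; Ca dye 2 h 37 °C; pin-tool compound addition (agonist mode); kinetic fluorescence 3 min, 1 s reads; 15 concentrations, triplicate.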

Structure (SMILES)	Potency [1]	Potency [2]	Potency [3]	outcome [4]	outcome [5]	outcome [6]	outcome [7]	outcome [8]	outcome [9]	outcome [10]
c1ccc2c(c1)Cc1ccccc1-2	inactive	inactive	inactive	inactive	inactive	inactive	inactive	inactive	–	–
O=C(O)c1cc2ccccc2cc1O	inactive	inactive	inactive	inactive	inactive	inactive	inactive	inactive	–	–
CCCCCCCCCCN	inactive	inactive	inactive	inactive	inactive	inactive	inactive	inactive	inactive	–
CCCCCCCCCCO	inactive	inactive	inactive	inactive	inactive	inactive	inactive	inactive	inactive	–
CNC(=S)N(C)C	inactive	inactive	inactive	inactive	inactive	inactive	inactive	inactive	–	–
O=C(O)c1ccccc1C(=O)O	inactive	inactive	inactive	inactive	inactive	inactive	inactive	inactive	–	–
C=C(C)CNCC	inactive	inactive	inactive	inactive	inactive	inactive	inactive	inactive	inactive	–
C=C(C)[C@H]1CC=C(C)C(=O)C1	inactive	inactive	inactive	inactive	inactive	inactive	inactive	inactive	–	–
CCOCC(=O)O	inactive	inactive	inactive	inactive	inactive	inactive	inactive	inactive	–	–
CCNc1cccc(C)c1	inactive	inactive	inactive	inactive	inactive	inactive	inactive	inactive	–	–
CCOC(=O)n1ccn(C)c1=S	inactive	inactive	inactive	inactive	inactive	inactive	inactive	inactive	–	–
CC1(C)S[C@@H]2[C@H](NC(=O)COc3ccccc3)C(=O)N2[C@H]1C(=O)O	inactive	inactive	inactive	inactive	inactive	inactive	inactive	inactive	inactive	–
Cc1ccc(C(C)C)c(O)c1	inactive	inactive	inactive	inactive	inactive	inactive	inactive	inactive	inactive	–
COc1ccc(CCC(C)=O)cc1	inactive	inactive	inactive	inactive	inactive	inactive	inactive	inactive	inactive	–
COc1cc(OC)c(C(=O)CCCN2CCCC2)c(OC)c1	inactive	inactive	inactive	inactive	inactive	inactive	inactive	inactive	inactive	–
CCNc1ccccc1	inactive	inactive	inactive	inactive	inactive	inactive	inactive	inactive	–	–
O=C(O)CCCCCCCCC(=O)O	inactive	inactive	inactive	inactive	inactive	inactive	inactive	inactive	inactive	–
Nc1ccc(Cl)c(N)c1	inactive	inactive	inactive	inactive	inactive	inactive	inactive	inactive	–	–
NCCN1CCNCC1	inactive	inactive	inactive	inactive	inactive	inactive	inactive	inactive	–	–
CC(=O)OCc1ccco1	inactive	inactive	inactive	inactive	inactive	inactive	inactive	inactive	–	–

Structure (SMILES)	Potency [1]	Potency [2]	Potency [3]	outcome [4]	outcome [5]	outcome [6]	outcome [7]	outcome [8]	outcome [9]	outcome [10]
O=S(=O)(O)c1ccc(N=Nc2c(O)ccc3cc(S(=O)(=O)O)ccc23)cc1	48.8 µM (active) and 27.3 µM (active)	inactive	inactive	inactive	inactive	inactive	inactive	inactive	inactive	–
OCc1cccc(Oc2ccccc2)c1	inactive	inactive	54.5 µM (active)	inactive	inactive	inactive	inactive	inactive	inactive	–
O=C1CCCC1	inactive	inactive	inactive	inactive	inactive	inactive	inactive	inactive	inactive	–
CCCCCCCCCCCC(=O)OC	inactive	inactive	inactive	inactive	inactive	inactive	inactive	inactive	inactive	–
COC(=O)c1cccnc1	inactive	inactive	inactive	inactive	inactive	inactive	inactive	inactive	–	–
COc1ccc(N)c(C)c1	inactive	inactive	inactive	inactive	inactive	inactive	inactive	inactive	–	–
CCCCCCCCCCCCCCCCO	inactive	inactive	inactive	inactive	inactive	inactive	inactive	inactive	inactive	–
CC(C)=CCl	inactive	inactive	inactive	inactive	inactive	inactive	inactive	inactive	–	–
CCNC(=S)NCC	inactive	inactive	inactive	inactive	inactive	inactive	inactive	inactive	inactive	–
C=CC(C)CCCC(C)(C)O (configuration not stated)	inactive	inactive	inactive	inactive	inactive	inactive	inactive	inactive	–	–
CCCCCCCO	inactive	inactive	inactive	inactive	inactive	inactive	inactive	inactive	inactive	–
CC(C)OC(=O)COc1ccc(Cl)cc1Cl	inactive	inactive	inactive	inactive	inactive	inactive	inactive	inactive	–	–
CC(C)(C#N)c1cc(Cn2cncn2)cc(C(C)(C)C#N)c1	inactive	inactive	inactive	inactive	inactive	inactive	inactive	inactive	–	–
CC(C)CC(C)O (configuration not stated)	inactive	inactive	inactive	inactive	inactive	inactive	inactive	inactive	–	–
CC(=O)CC(C)(C)O	inactive	inactive	inactive	inactive	inactive	inactive	inactive	inactive	inactive	–
O=c1[nH]cnc2[nH]ncc12	inactive	inactive	inactive	inactive	inactive	inactive	inactive	inactive	–	–
Brc1ccc(Br)c(Br)c1	inactive	inactive	inactive	inactive	inactive	inactive	inactive	inactive	–	–
C=CCCCCCCCCC(=O)O	inactive	inactive	inactive	inactive	inactive	inactive	inactive	inactive	inactive	inactive
N#Cc1ccccc1	inactive	inactive	inactive	inactive	inactive	inactive	inactive	inactive	inactive	–
O=C(O)/C=C/C(=O)O	inactive	inactive	inactive	inactive	inactive	inactive	inactive	inactive	inactive	–

Structure (SMILES)	Potency [1]	Potency [2]	Potency [3]	outcome [4]	outcome [5]	outcome [6]	outcome [7]	outcome [8]	outcome [9]	outcome [10]
CNC(=O)Oc1ccc2c(c1)[C@]1(C)CCN(C)[C@@H]1N2C	inactive	inactive	inactive	inactive	inactive	inactive	inactive	inactive	inactive	–
O=[N+]([O-])c1ccc2nc[nH]c2c1	inactive	inactive	inactive	inactive	inactive	inactive	inactive	inactive	inactive	inactive
c1ccc(Oc2ccccc2)cc1	inactive	inactive	inactive	inactive	inactive	inactive	inactive	inactive	inactive	–
CN/C(=C\[N+](=O)[O-])NCCSCc1csc(CN(C)C)n1	inactive	inactive	inactive	inactive	inactive	inactive	inactive	inactive	inactive	inactive
COC(=O)CCCC(=O)OC	inactive	inactive	inactive	inactive	inactive	inactive	inactive	inactive	inactive	inactive
CN(C)c1ccc(O)c2c1C[C@H]1C[C@H]3[C@H](N(C)C)C(=O)C(C(N)=O)=C(O)[C@@]3(O)C(=O)C1=C2O	inactive	inactive	inactive	inactive	inactive	inactive	inactive	inactive	inactive	–
CC(=O)OC1CC(C)OC(C)O1 (configuration not stated)	inactive	inactive	inactive	inactive	inactive	inactive	inactive	inactive	inactive	inactive
COc1ccc(OC)cc1	inactive	inactive	inactive	inactive	inactive	inactive	inactive	inactive	inactive	–
O=C(O)Cn1c(=O)n(Cc2ccc(Br)cc2F)c(=O)c2ccc(Cl)cc21	inactive	inactive	inactive	inactive	inactive	inactive	inactive	inactive	inactive	inactive
N[C@H](Cc1c[nH]c2ccccc12)C(=O)O	inactive	inactive	inactive	inactive	inactive	inactive	inactive	inactive	inactive	inactive
CC1(C)OC[C@@H]2O[C@@]3(C(=O)O)OC(C)(C)O[C@H]3[C@@H]2O1	inactive	inactive	inactive	inactive	inactive	inactive	inactive	inactive	inactive	inactive
CC(CCl)OP(=O)(OC(C)CCl)OC(C)CCl (configuration not stated)	inactive	inactive	54.6 µM (active)	inactive	inactive	inactive	inactive	inactive	inactive	inactive
CSc1ccc(Cl)cc1	inactive	inactive	inactive	inactive	inactive	inactive	inactive	inactive	inactive	–
CC(C)CCCCCCCOC(=O)CCCCC(=O)OCCCCCCCC(C)C	inactive	inactive	inactive	inactive	inactive	inactive	inactive	inactive	inactive	–
COCCOC(=O)c1ccccc1C(=O)OCCOC	inactive	inactive	inactive	inactive	inactive	inactive	inactive	inactive	inactive	–
CC(=O)OCc1ccccc1	inactive	inactive	inactive	inactive	inactive	inactive	inactive	inactive	inactive	inactive
NCCNCCN	inactive	inactive	inactive	inactive	inactive	inactive	inactive	inactive	inactive	inactive
O=C(O)c1ccc(S(=O)(=O)N(Cl)Cl)cc1	inactive	inactive	inactive	inactive	inactive	inactive	inactive	inactive	inactive	–
